Inconclusive results are not listed. A call without a number means that no potency is given here. Values without a mark were called inactive. Activity calls are given as the source filed them. Unless noted, calls follow the shape of the dose curve; as a rule, active = well fitted curve in the direction sought with a large enough effect in the repeat runs; inconclusive = weak or mixed curves; inactive = no such curve, though single readings can be large; an effect the other way counts as inactive or inconclusive.
Key:
[1] = test system: thyroid hormone receptor (rat, GH3 cells); experiment: qHTS assay to identify small molecule agonists of the thyroid receptor (TR) signaling pathway (AID 743066; calls by dose curve)
[2] = qHTS assay to identify small molecule antagonists of the estrogen receptor alpha (ER-alpha) signaling pathway - cell viability counter screen (AID 743074; calls by dose curve;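 also: HEK293 cells carrying ER-alpha-UAS-bla reporter stimulated with 17beta-estradiol; nearly all actives have a fitted effect of over 45% in size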)
[3] = qHTS assay to identify small molecule antagonists of the estrogen receptor alpha (ER-alpha) signaling pathway using the BG1 cell line - cell viability counter screen (AID 743081);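 also: compound given together with 17beta-estradiol as the ER stimulus; series mostly up to about 70 µM; nearly all actives have a fitted effect of over 45% in size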
Aromatase (Homo sapiens) = Aromatase (Homo sapiens) (UniProt P11511); experiment: qHTS assay to identify aromatase inhibitors (AID 743083); also: nearly all actives have a fitted effect of over 55% in size; also: potency is read from the fitted curve at half-maximal effect
[4] = qHTS assay to identify aromatase inhibitors - cell viability counter screen (AID 743084);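 also: cells stimulated with testosterone during compound exposure; nearly all actives have a fitted effect of over 55% in size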
[5] = target: Aryl hydrocarbon receptor (Homo sapiens) (UniProt P35869); experiment: qHTS assay to identify small molecule that activate the aryl hydrocarbon receptor (AhR) signaling pathway (AID 743085); also: nearly all actives have a fitted effect of over 15% in size; also: potency is read from the fitted curve at half-maximal effect;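 as to activation: HG2L7.5c1 human HepG2 liver cells with stably integrated DRE-driven firefly reporter; series mostly up to about 70 µM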
Procedure, shortened: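 Measured in HG2L7.5c1 cells: CellTiter-Fluor signal (30 min incubation, 37C) for viability, then luciferase luminescence (30 min, room temperature). Compound contact time was 24 h at 37C, following a 5 h pre-incubation.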

[6] = qHTS assay to identify small molecule that activate the aryl hydrocarbon receptor (AhR) signaling pathway - cell viability counter screen (AID 743086);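 also: HepG2 liver cells carrying the AhR DRE luciferase reporter; series mostly up to about 70 µM; nearly all actives have a fitted effect of over 45% in size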
Procedure, shortened: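 HepG2-AhR-luc (HG2L7.5c1) cells, 4000/well, were preincubated 5 h at 37C, exposed to compound in qHTS format for 24 hr at 37C, then given CellTiter-Fluor for 30 min; viability was read as fluorescence in the reporter wells.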

[7] = target: Peroxisome proliferator-activated receptor gamma (Homo sapiens) (UniProt P37231); experiment: qHTS assay to identify small molecule agonists of the peroxisome proliferator-activated receptor gamma (PPARg) signaling pathway (AID 743094; active = well fitted activation curve with a large enough effect in the signal ratio in the repeat runs, not every such curve was filed as active; the % refers to the signal ratio)
Procedure, shortened: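 Fluorescence-based beta-lactamase readout in HEK293H PPARg UAS-bla cells after 17 h compound exposure (37C) and 1 h B/G FRET substrate incubation at room temperature.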

[8] = target: Peroxisome proliferator-activated receptor gamma (Homo sapiens) (UniProt P37231); experiment: qHTS assay to identify small molecule antagonists of the peroxisome proliferator-activated receptor gamma (PPARg) signaling pathway (AID 743191; calls by dose curve; also: series mostly up to about 63 µM; nearly all actives have a fitted effect of over 30% in size)
Procedure, shortened: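 GeneBLAzer PPARg UAS-bla HEK293H cells carrying a UAS-driven beta-lactamase reporter were plated at 3000 cells/well, preincubated 5 h at 37C, then given compound for 17 h at 37C; LiveBLAzer B/G FRET substrate was read after 1 h at room temperature.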

[9] = qHTS assay to identify small molecule antagonists of the peroxisome proliferator-activated receptor gamma (PPARg) signaling pathway - cell viability counter screen (AID 743194); also: nearly all actives have a fitted effect of over 55% in size
Procedure, shortened: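 PPARg-UAS-bla HEK293H cells were plated, rested 5 h at 37 C, then treated with compounds plus rosiglitazone (50 nM final) for 17 h at 37 C; viability was then read by CellTiter-Glo luminescence after 30 min at room temperature.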

[10] = qHTS assay for small molecule agonists of the antioxidant response element (ARE) signaling pathway (AID 743202; active = well fitted activation curve with a large enough effect in the signal ratio in the repeat runs, not every such curve was filed as active; the % refers to the signal ratio; also: potency is read from the fitted curve at half-maximal effect)
Procedure, shortened: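 Following a 16 h, 37 C exposure of reporter HepG2 cells (ARE-driven beta-lactamase, 2,000 cells/well) to compounds, FRET substrate was applied for 2 h at room temperature and fluorescence intensity recorded.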

[11] = qHTS assay for small molecule agonists of the antioxidant response element (ARE) signaling pathway - cell viability counter screen (AID 743203; calls by dose curve; also: nearly all actives have a fitted effect of over 55% in size)
Procedure, shortened: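 Parallel cytotoxicity read-out for the ARE-bla screen: HepG2 reporter cells, 16 hrs with compounds, then CellTiter-Glo luminescence.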

[12] = qHTS assay for small molecule activators of the heat shock response signaling pathway - cell viability counter screen (AID 743209); also: nearly all actives have a fitted effect of over 50% in size
Procedure, shortened: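 To flag cytotoxic compounds, HSE-bla HeLa cells plated at 1500 cells/well were dosed for 5 h at 37 C, followed by the reporter FRET read and then CellTiter-Glo, with luminescence recorded 30 min after reagent addition.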

[13] = qHTS assay for small molecule activators of the heat shock response signaling pathway (AID 743210; active = well fitted activation curve with a large enough effect in the signal ratio in the repeat runs, with a control signal flat, not every such curve was filed as active; the % refers to the signal ratio; also: series mostly up to about 63 µM)
Procedure, shortened: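 Heat shock element–beta-lactamase HeLa reporter cells; qHTS with compounds for 5 h at 37 C; detection by FRET substrate fluorescence after 2.5 h at RT.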

[14] = qHTS assay to identify small molecule agonists of the peroxisome proliferator-activated receptor delta (PPARd) signaling pathway - cell viability counter screen (AID 743211); also: nearly all actives have a fitted effect of over 55% in size
Procedure, shortened: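 Following 5 h plating at 37 C and 5% CO2, PPARd UAS-bla HEK293H cells took up test compounds for 17 h. Viability was quantified by luminescence 30 min after CellTiter-Glo addition at room temperature.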

[15] = target: Peroxisome proliferator-activated receptor delta (Homo sapiens) (UniProt Q03181); experiment: qHTS assay to identify small molecule agonists of the peroxisome proliferator-activated receptor delta (PPARd) signaling pathway (AID 743212; calls by dose curve)
Procedure, shortened: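 Beta-lactamase reporter read by fluorescence (LiveBLAzer B/G FRET, 2 h, room temperature). Test agents, in DMSO, incubated at 37 C with PPARd-bla HEK293H cells.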

[16] = target: Estrogen receptor (Homo sapiens) (UniProt P03372); experiment: qHTS assay to identify small molecule agonists of the estrogen receptor alpha (ER-alpha) signaling pathway (AID 743075; calls by dose curve;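 also: HEK293 GripTite cells with ER-alpha and UAS-driven beta-lactamase reporter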)
[17] = target: Estrogen receptor (Homo sapiens) (UniProt P03372); experiment: qHTS assay to identify small molecule agonists of the estrogen receptor alpha (ER-alpha) signaling pathway using the BG1 cell line (AID 743079); also: nearly all actives have a fitted effect of over 20% in size; also: potency is read from the fitted curve at half-maximal effect
[18] = target: Estrogen receptor (Homo sapiens) (UniProt P03372); experiment: qHTS assay to identify small molecule antagonists of the estrogen receptor alpha (ER-alpha) signaling pathway (AID 743069; active = well fitted curve in the direction sought with a large enough effect in the signal ratio in the repeat runs, not every such curve was filed as active; the % refers to the signal ratio)
Procedure, shortened: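 A 17beta-estradiol challenge was applied right after compound transfer to ER-alpha-UAS-bla HEK293 cells previously kept in charcoal-stripped serum. Plates stood 18 hr at 37C and 5% CO2; fluorescence was read following 2 hr FRET substrate loading at room temperature.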

[19] = qHTS assay to identify small molecule antagonists of the estrogen receptor alpha (ER-alpha) signaling pathway using the BG1 cell line (AID 743080; calls by dose curve;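 also: BG1 cells stimulated with 17beta-estradiol alongside compound; series mostly up to about 70 µM; nearly all actives have a fitted effect of over 25% in size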)
Procedure, shortened: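 Quantitative HTS on the Tox21 10K library: BG1 cells with endogenous ER-alpha and ERE-luciferase reporter, 17beta-estradiol stimulation, 21.5 h compound exposure, luminescence endpoint with parallel fluorescence cytotoxicity counter-read.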

Sequence of Peroxisome proliferator-activated receptor delta (Homo sapiens) (Q03181 whole entry, looked up): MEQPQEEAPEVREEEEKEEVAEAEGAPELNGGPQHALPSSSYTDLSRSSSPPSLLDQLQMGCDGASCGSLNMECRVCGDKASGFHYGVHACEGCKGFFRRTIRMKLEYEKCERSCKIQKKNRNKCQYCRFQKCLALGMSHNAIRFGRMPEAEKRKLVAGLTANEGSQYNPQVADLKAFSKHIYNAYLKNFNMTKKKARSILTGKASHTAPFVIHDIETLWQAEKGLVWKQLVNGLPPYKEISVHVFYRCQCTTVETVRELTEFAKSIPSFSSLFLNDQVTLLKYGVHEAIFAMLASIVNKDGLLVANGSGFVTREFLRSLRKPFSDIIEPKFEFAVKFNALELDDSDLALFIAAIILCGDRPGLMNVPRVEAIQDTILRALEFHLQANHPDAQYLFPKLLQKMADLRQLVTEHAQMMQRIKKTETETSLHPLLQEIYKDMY
Sequence of Aromatase (Homo sapiens) (P11511 whole entry, looked up): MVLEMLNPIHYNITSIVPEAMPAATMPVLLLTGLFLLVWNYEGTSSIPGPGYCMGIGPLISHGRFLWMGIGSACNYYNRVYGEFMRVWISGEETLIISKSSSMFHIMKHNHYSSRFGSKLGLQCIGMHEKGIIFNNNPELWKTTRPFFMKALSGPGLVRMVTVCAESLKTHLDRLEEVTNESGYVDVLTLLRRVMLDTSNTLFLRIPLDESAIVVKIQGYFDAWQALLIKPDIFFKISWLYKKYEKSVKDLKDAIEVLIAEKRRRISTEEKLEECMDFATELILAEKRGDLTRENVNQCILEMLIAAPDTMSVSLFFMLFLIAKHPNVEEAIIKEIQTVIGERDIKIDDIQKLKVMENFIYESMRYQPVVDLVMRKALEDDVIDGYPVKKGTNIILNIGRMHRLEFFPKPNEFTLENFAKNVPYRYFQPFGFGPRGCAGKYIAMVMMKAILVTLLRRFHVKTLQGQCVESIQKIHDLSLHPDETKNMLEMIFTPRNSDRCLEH
Sequence of Aryl hydrocarbon receptor (Homo sapiens) (P35869 whole entry, looked up): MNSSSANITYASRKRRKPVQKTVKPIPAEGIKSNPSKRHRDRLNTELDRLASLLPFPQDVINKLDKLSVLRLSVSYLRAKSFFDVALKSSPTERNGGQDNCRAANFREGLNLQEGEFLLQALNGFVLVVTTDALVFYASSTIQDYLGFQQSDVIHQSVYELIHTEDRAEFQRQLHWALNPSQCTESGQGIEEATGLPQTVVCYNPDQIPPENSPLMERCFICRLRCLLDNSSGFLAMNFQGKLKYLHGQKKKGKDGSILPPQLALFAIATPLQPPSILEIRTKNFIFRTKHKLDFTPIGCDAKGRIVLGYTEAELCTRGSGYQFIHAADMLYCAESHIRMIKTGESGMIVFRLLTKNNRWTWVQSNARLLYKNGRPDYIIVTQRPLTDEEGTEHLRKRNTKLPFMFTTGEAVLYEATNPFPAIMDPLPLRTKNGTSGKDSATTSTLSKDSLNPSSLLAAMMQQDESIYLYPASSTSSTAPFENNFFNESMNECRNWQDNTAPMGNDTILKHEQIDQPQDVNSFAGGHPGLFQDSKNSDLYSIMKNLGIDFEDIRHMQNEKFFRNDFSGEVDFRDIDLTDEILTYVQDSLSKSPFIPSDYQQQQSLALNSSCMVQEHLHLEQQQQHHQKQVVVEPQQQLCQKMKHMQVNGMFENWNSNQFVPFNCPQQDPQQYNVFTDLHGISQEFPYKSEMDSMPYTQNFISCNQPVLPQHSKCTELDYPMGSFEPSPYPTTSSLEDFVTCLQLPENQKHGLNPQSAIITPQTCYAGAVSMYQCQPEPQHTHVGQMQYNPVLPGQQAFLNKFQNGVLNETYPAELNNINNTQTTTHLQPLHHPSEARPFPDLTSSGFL
Sequence of Estrogen receptor (Homo sapiens) (P03372 whole entry, looked up): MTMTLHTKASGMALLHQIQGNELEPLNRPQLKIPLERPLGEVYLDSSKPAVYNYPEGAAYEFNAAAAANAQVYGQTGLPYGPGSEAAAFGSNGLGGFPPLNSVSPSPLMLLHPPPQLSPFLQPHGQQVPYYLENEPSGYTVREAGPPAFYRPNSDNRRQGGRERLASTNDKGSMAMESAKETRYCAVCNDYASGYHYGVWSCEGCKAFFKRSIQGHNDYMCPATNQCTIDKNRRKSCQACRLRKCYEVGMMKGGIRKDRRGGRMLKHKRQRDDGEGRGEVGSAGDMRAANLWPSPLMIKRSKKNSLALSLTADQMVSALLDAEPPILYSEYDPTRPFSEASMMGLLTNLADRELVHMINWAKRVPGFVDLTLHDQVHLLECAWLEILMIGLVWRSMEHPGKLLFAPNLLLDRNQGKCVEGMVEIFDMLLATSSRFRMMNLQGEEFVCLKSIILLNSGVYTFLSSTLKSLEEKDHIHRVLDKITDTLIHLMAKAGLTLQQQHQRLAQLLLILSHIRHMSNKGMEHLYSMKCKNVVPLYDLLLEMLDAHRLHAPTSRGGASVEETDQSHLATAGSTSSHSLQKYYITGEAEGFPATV
Sequence of Peroxisome proliferator-activated receptor gamma (Homo sapiens) (P37231 whole entry, looked up): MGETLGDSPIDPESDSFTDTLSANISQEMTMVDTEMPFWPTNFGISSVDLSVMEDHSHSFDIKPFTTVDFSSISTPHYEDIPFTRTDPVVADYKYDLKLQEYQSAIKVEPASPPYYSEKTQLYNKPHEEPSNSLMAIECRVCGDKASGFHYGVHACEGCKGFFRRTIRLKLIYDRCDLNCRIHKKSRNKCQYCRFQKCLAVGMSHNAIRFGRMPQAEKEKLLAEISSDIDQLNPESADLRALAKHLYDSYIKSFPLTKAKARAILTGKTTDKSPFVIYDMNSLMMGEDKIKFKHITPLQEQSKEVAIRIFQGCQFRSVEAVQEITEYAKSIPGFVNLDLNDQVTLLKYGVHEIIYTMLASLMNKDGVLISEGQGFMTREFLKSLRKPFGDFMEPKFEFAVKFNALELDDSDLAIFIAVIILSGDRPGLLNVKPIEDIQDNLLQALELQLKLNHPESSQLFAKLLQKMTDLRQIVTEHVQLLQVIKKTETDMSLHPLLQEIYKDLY

C=CC(C)CCC=C(C)C (centres undefined)
outcome [1]: inactive
outcome [2]: inactive
Potency [3]: inactive
Potency (Aromatase (Homo sapiens)): inactive
Potency [4]: inactive
Potency [5]: inactive
Potency [6]: inactive
Potency [7]: inactive
Potency [8]: inactive
Potency [9]: inactive
Potency [10]: inactive
Potency [11]: inactive
outcome [12]: inactive
outcome [13]: inactive
Potency [14]: inactive
Potency [15]: inactive

C[Si](C)(C)O[Si](C)(C)O[Si](C)(C)C
outcome [1]: inactive
outcome [2]: inactive
Potency [3]: inactive
Potency (Aromatase (Homo sapiens)): inactive
Potency [4]: inactive
Potency [5]: inactive
Potency [6]: inactive
Potency [7]: inactive
Potency [8]: inactive
Potency [9]: inactive
Potency [10]: inactive
Potency [11]: inactive
outcome [12]: inactive
outcome [13]: inactive
Potency [14]: inactive
Potency [15]: inactive

O=[N+]([O-])c1ccccc1CCO
outcome [1]: inactive
outcome [2]: inactive
Potency [3]: inactive
Potency (Aromatase (Homo sapiens)): inactive
Potency [4]: inactive
Potency [6]: inactive
Potency [7]: inactive
Potency [8]: inactive
Potency [9]: inactive
Potency [11]: inactive
outcome [12]: inactive
outcome [13]: inactive
Potency [14]: inactive
Potency [15]: inactive

CC(=O)Nc1ccn(C2COC(COC(=O)c3ccccc3)O2)c(=O)n1 (centres undefined)
outcome [1]: inactive
Potency [3]: inactive
Potency [4]: inactive
Potency [5]: inactive
Potency [6]: inactive
Potency [9]: inactive
Potency [10]: inactive
Potency [11]: inactive
outcome [12]: inactive
outcome [13]: inactive
Potency [14]: inactive

CCOc1ccc2c(c1)C(C)CC(C)(C)N2 (centres undefined)
outcome [1]: inactive
outcome [2]: inactive
Potency [3]: inactive
Potency (Aromatase (Homo sapiens)): inactive
Potency [4]: inactive
Potency [6]: inactive
Potency [7]: inactive
Potency [8]: inactive
Potency [9]: inactive
Potency [10]: inactive
Potency [11]: inactive
outcome [12]: inactive
outcome [13]: inactive
Potency [14]: inactive
Potency [15]: inactive

c1ccc(CCNc2nc(-c3ccccc3)cs2)cc1
outcome [1]: inactive
Potency [16]: inactive
Potency [17]: 0.944 µM (active)
Potency [3]: inactive
Potency (Aromatase (Homo sapiens)): inactive
Potency [4]: inactive
Potency [5]: 15 µM (active)
Potency [8]: inactive
Potency [9]: inactive
Potency [11]: inactive
outcome [12]: inactive
outcome [13]: inactive
Potency [15]: inactive

CCc1ccc(C(=O)C(C)CN2CCCCC2)cc1 (centres undefined)
outcome [1]: inactive
outcome [2]: inactive
Potency [3]: inactive
Potency (Aromatase (Homo sapiens)): inactive
Potency [4]: inactive
Potency [5]: inactive
Potency [8]: inactive
Potency [9]: inactive
Potency [10]: 23.7 µM (active)
Potency [11]: inactive
outcome [12]: inactive
outcome [13]: inactive
Potency [14]: inactive

CC(=O)CC/C=C(\C)CC/C=C(\C)CC/C=C(\C)CCC=C(C)C
outcome [1]: inactive
outcome [2]: inactive
Potency [3]: inactive
Potency (Aromatase (Homo sapiens)): inactive
Potency [4]: inactive
Potency [6]: inactive
Potency [8]: inactive
Potency [9]: inactive
Potency [11]: inactive
outcome [12]: inactive
outcome [13]: inactive
Potency [14]: inactive
Potency [15]: inactive

COc1cc(C)c(Cc2cnc(N)nc2N)cc1OC
Potency [18]: inactive
outcome [2]: inactive
Potency [16]: inactive
Potency [17]: inactive
Potency [19]: inactive
Potency [3]: inactive
Potency (Aromatase (Homo sapiens)): inactive
Potency [4]: inactive
Potency [5]: inactive
Potency [6]: inactive
Potency [7]: inactive
Potency [9]: inactive
Potency [10]: inactive
Potency [11]: inactive
outcome [12]: inactive
outcome [13]: inactive
Potency [14]: inactive
Potency [15]: inactive

CCCCCCCCNC
outcome [1]: inactive
Potency [3]: inactive
Potency (Aromatase (Homo sapiens)): inactive
Potency [4]: inactive
Potency [6]: inactive
Potency [7]: inactive
Potency [9]: inactive
Potency [10]: inactive
Potency [11]: inactive
outcome [12]: inactive
outcome [13]: inactive
Potency [14]: inactive
Potency [15]: inactive

O=C(O)CNc1ccccc1
outcome [1]: inactive
outcome [2]: inactive
Potency [3]: inactive
Potency (Aromatase (Homo sapiens)): inactive
Potency [4]: inactive
Potency [6]: inactive
Potency [7]: inactive
Potency [8]: inactive
Potency [9]: inactive
Potency [10]: inactive
Potency [11]: inactive
outcome [12]: inactive
outcome [13]: inactive
Potency [14]: inactive
Potency [15]: inactive

Cc1cc(SC2=C(O)C[C@@](CCc3ccc(N)cc3)(C(C)C)OC2=O)c(C(C)(C)C)cc1CO
outcome [1]: inactive
outcome [2]: inactive
Potency [3]: inactive
Potency (Aromatase (Homo sapiens)): inactive
Potency [5]: inactive
Potency [9]: inactive
Potency [11]: inactive
outcome [12]: inactive
outcome [13]: inactive
Potency [15]: inactive

O=C(NC1CCN(CCc2c[nH]c3ccccc23)CC1)c1ccccc1
outcome [1]: inactive
outcome [2]: inactive
Potency (Aromatase (Homo sapiens)): inactive
Potency [4]: inactive
Potency [5]: 29.8 µM (active)
Potency [9]: inactive
Potency [11]: inactive
outcome [12]: inactive
outcome [13]: inactive
Potency [14]: inactive

Cc1c(-c2cccnc2)c2ccccc2n1CCCCC(=O)O
outcome [1]: inactive
outcome [2]: inactive
Potency [3]: inactive
Potency (Aromatase (Homo sapiens)): 43.3 µM (active)
Potency [4]: inactive
Potency [6]: inactive
Potency [9]: inactive
Potency [11]: inactive
outcome [12]: inactive
outcome [13]: inactive
Potency [14]: inactive

CCC(C)C1N=C(C)C(C)S1 (centres undefined)
outcome [1]: inactive
outcome [2]: inactive
Potency [3]: inactive
Potency [6]: inactive
Potency [9]: inactive
Potency [10]: inactive
Potency [11]: inactive
outcome [12]: inactive
outcome [13]: inactive
Potency [15]: inactive

Clc1ccccc1-c1nc(-c2ccncc2)no1
outcome [1]: inactive
outcome [2]: inactive
Potency [3]: inactive
Potency (Aromatase (Homo sapiens)): inactive
Potency [4]: inactive
Potency [6]: inactive
Potency [8]: inactive
Potency [9]: inactive
Potency [10]: 1.68 µM (active)
Potency [11]: inactive
outcome [12]: inactive
outcome [13]: inactive
Potency [15]: inactive

NCCOCCOCCN
outcome [1]: inactive
outcome [2]: inactive
Potency [3]: inactive
Potency (Aromatase (Homo sapiens)): inactive
Potency [4]: inactive
Potency [5]: inactive
Potency [8]: inactive
Potency [9]: inactive
Potency [10]: 48.6 µM (active)
Potency [11]: inactive
outcome [12]: inactive

O=C1c2ccccc2C(=O)c2c1ccc(O)c2O
outcome [1]: inactive
outcome [2]: inactive
Potency [3]: inactive
Potency (Aromatase (Homo sapiens)): inactive
Potency [5]: 29.8 µM (active)
Potency [6]: inactive
Potency [7]: inactive
Potency [9]: inactive
Potency [11]: inactive
outcome [12]: inactive
Potency [14]: inactive
Potency [15]: inactive

Source: PubChem BioAssay (Tox21)
